This is part of a sample that, as a whole, favours compounds with a hit. Of some 83,000 tested, about 20% had one in any assay.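 48-hour exposure, single concentration, 96-well plates; percent growth endpoint where 0 means no net growth. Active: below 10.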 Unmarked numbers belong to inactive results. The source made the active and inactive calls.
These molecules were tested on NCI/ADR-RES ovarian (assay: NCI-60 one-dose screen, 48 h (100 = growth as untreated, 0 = no growth, -100 = all killed)). Conditions: 10 µM unless noted.
Procedure: Growth inhibition of the NCI/ADR-RES human […] tumor cell line is measured as a screen for anti-cancer activity. Cells are grown in 96 well plates and exposed to the test compound for 48 hours. Compounds are tested at a single concentration, which is 10^-5 M for most compounds. The reported endpoint is percent growth (GI% or GIPRCNT), where numbers from 0 - 100% represent growth inhibition, and numbers from -100% - 0 represent cell death. For example, a value of 40 represents 60% growth inhibition. A value of 0 means no net growth occurred over the course of the experiment. A value of -40 indicates 40% of cells at the beginning of the experiment died by the end of the experiment. A value of -100 means all cells are dead at the end of the experiment.
NCI-60 Human Tumor Cell Lines Screen was performed using the standard one-dose NCI protocol, which is described in more detail at https://dtp.cancer.gov/discovery_development/nci-60/default.htm.
Compounds with GIPRCNT values below 10 were considered active. Activity score was based on GIPRCNT using the following formula: […]
Score is 0 for GIPRCNT values of 100 or above, 50 for GIPRCNT values of 0, and 100 for GIPRCNT values of -100.
With CC(C)=CCNc1ncnc2c1ncn2C1OC(COP(=O)(O)O)C(O)C1O (stereo not given) the growth was 39.1%.
CC(=O)c1ccccc1NC(=O)C(C)(c1ccccc1)c1ccccc1 gave a growth of 63.8%.
With O=c1oc2c(cc1-c1ccc([N+](=O)[O-])cc1)C(O)Oc1ccccc1-2 (stereo not given) the growth was 72.2%.
For COc1ccc(CNC(=O)c2c(C)n([O-])c3ccccc3[n+]2=O)cc1, the growth was 54.2%.
[N-]=[N+]=NCc1ncc(-c2ccc(C(F)(F)F)cc2)c(NC2CCCCCC2)n1 was tested, and the growth was 88.4% [50 µM].
O=C1C=CC(=O)N1c1ccccn1 gave a growth of 106%.
Nc1nc(NC2CC2)c2ncn(C3C=CC(CO)C3)c2n1 (stereo not given) was tested, and the growth was 104%.
Work on O=C(/C=C/c1c(-c2ccccc2)[nH]c2ccccc12)S(=O)(=O)c1ccccc1 yielded a growth of 16.4%.
c1cc[n+](Cc2ccnc3ccccc23)cc1 was tested, and the growth was 109%.
Work on Oc1ccc(/C=N/Nc2nc3ccccc3s2)c(O)c1 yielded a growth of 17.7%.
Work on C=CCNC(=O)/C(=C/c1cccc([N+](=O)[O-])c1)NC(=O)c1ccccc1 yielded a growth of 106%.
Molecule CCSc1ncc(Br)c(Sc2nc(N)nc3nc[nH]c23)n1 has a growth of 33.4%.
Molecule O=C(N/N=C/c1cccc(O)c1)c1ccc(C(F)(F)F)nc1Nc1cccc(C(F)(F)F)c1 has a growth of 13.6%.
CC(C)=CCCC(C)c1ccc(C)c2c1OCN(CC1CCNCC1)C2 (stereo not given) gave a growth of 83.5%.
Cc1sc2nc3c4ccccc4c(NCCCN(C)C)nn3c(=O)c2c1C showed a growth of 66.8%.
NS(=O)(=O)c1ccc(N2CC(c3nc4ccccc4[nH]3)CC2=O)cc1 (stereo not given) gave a growth of 103%.
COc1ccc(CC(=O)Nc2nn3c(-c4cc(C(F)(F)F)cc(C(F)(F)F)c4)nnc3s2)cc1 gave a growth of 69.1%.
With C(=C1c2ccccc2-c2ccccc21)c1ccccn1 the growth was 31.1%.
For Cc1onc(-c2ccccc2Cl)c1C(=O)N[C@@H]1C(=O)N2[C@@H]1SC(C)(C)[C@@H]2C(=O)O, the growth was 109%.
In the case of CC(=O)N1N=C(c2ccc3c(c2)OCO3)CC1c1c(C)nn(-c2ccccc2)c1N(C)Cc1ccccc1 (stereo not given), the growth is reported as 63%.
CC(C)CNc1nc(N=[N+]=[N-])nc(NCC(C)C)n1 gave a growth of 54.1% [100 µM].
For COc1ccc(C2=NN(C(C)=O)C(c3c(C)nn(-c4ccccc4)c3N3CCOCC3)C2)cc1 (stereo not given), the growth was 94.7%.
Molecule Cc1ccc(S(=O)(=O)N2CCN(C(=O)CSc3nc4ccc(C)cc4[nH]3)CC2)cc1 has a growth of 107%.
Molecule COC(=O)C1=CCC(n2cnc3c(N)ncnc32)O1 (stereo not given) has a growth of 95.4%.
With O=C(Oc1ccccc1)C(Br)C(Br)c1ccccc1 (stereo not given) the growth was 113%.
In the case of O=[N+]([O-])c1ccc2[nH]cc(-c3c4ccccc4cc4[nH]c5ccc([N+](=O)[O-])cc5c34)c2c1, the growth is reported as 8.13% (active).
N#CC(C#N)C(C#N)C#N gave a growth of 101%.
For COc1ccc(N2CCN(CC(=O)N3CCN(c4nnc(-c5ccccc5)c(-c5ccccc5)n4)CC3)CC2)cc1, the growth was 49.9%.
COc1cc(C2CC(c3ccc(C)cc3)=NN2C=O)ccc1OCCN(C)C (stereo not given) gave a growth of 90.9%.
With Cc1ncc(C(=O)Nc2ccc(CN3CCN(C)CC3)c(C(F)(F)F)c2)cc1C#Cc1cncc2ncccc12 the growth was 86.8%.
N#Cc1ccccc1C#Cc1ccccc1C#Cc1ccc(OCCCCCCOc2ccc(C#Cc3ccccc3C#Cc3ccccc3C#N)cc2)cc1 gave a growth of 104%.
With O=Cc1ncc(-c2ccc(C(F)(F)F)cc2)c(NC2CCCCCC2)n1 the growth was -69.8% [100 µM] (active).
C/C(=C\CCc1ccoc1)CC/C=C(\C)CCCC1COC(=O)C1 (stereo not given) was tested, and the growth was 101%.
For Nc1c(C(=O)Nc2cccc(Cl)c2)sc2nc3c(cc12)C(O)CCC3 (stereo not given), the growth was 8.73% (active).
Molecule CCOC(=O)OCC(=O)[C@@]1(O)CC[C@H]2[C@@H]3CCC4=CC(=O)CC[C@]4(C)[C@H]3[C@@H](O)C[C@@]21C has a growth of 91%.
With COCCCNS(=O)(=O)c1ncnc2nc[nH]c12 the growth was 99.5%.
C[C@H]1c2cccc(O)c2C(O)=C2C(=O)[C@]3(O)C(O)=C(C(N)=O)C(=O)[C@@H](N(C)C)[C@@H]3[C@@H](O)[C@@H]21 gave a growth of 66%.
Molecule NC(=O)NS(=O)(=O)c1ccc(N2N=C(C(F)(F)F)CC2c2cc(C(F)(F)F)cc(C(F)(F)F)c2)cc1 (stereo not given) has a growth of 77%.
With CN1C(=O)C(C2=NN(C=O)C(c3ccc(F)cc3)C2)C(=O)N(C)C1=O (stereo not given) the growth was 99.2%.
Cc1[nH]ccc2cc3nc4ccccc4c3cc12 was tested, and the growth was 24.9%.

— PubChem BioAssay (NCI)
